Source: PubChem (National Center for Advancing Translational Sciences (NCATS))
Sampled rows, rich in hits. Any-hit rate of the full collection: about 13%.
ALDH1A1 inh: qHTS Assay for Inhibitors of Aldehyde Dehydrogenase 1 (ALDH1A1) | Purified ALDH1A1, NADH fluorescence, propionaldehyde substrate | Potency, µM (titrated, usually from 75.3 µM), for the others: top-dose activity, negative = inhibition, hits mostly inhibitors | hit rate 7.3% among 220,000; active means well fitted inhibition curve with a large enough effect, not every such curve was filed as active; inconclusive means small, poorly fitted or top-dose-only effect, or another doubt; inactive means no such curve, though single readings can be large or run the other way;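 further: potency means the concentration at half of the fitted maximal effect; plate controls were no enzyme wells and a reference inhibitor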
G9a inh: qHTS Assay for Inhibitors of Histone Lysine Methyltransferase G9a | Histone-lysine N-methyltransferase EHMT2 (Homo sapiens), Q96KQ7 | Potency, µM (top dose mostly 102 µM), inactives show at the highest dose activity, negative = inhibition, most hits filed as inhibitors | G9a H3K9 monomethylation, AlphaScreen, 2 h | hit rate 8.8% among 350,000; further: potency means the concentration at half of the fitted maximal effect; on the % scale 0 is the no-effect control and ±100 the full control effect; nearly all actives have a fitted effect of over 75% in size
Target sequence (Q96KQ7 913-1193 limits assumed): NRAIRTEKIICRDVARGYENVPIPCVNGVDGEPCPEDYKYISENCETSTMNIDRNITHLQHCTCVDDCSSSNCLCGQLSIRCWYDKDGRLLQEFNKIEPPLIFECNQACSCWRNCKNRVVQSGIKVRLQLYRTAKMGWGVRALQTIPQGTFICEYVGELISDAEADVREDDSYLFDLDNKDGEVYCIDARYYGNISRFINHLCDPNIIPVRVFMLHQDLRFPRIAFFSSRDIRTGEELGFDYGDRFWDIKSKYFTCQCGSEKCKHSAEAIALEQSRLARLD
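AlphaScreen read-out: biotin-H3K9 peptide (500 nM) methylation by 20 nM enzyme with 20 uM SAM, 2 h at room temperature after 15 min compound preincubation; anti-monomethyl H3K9 antibody plus donor/acceptor beads, 10 min dark.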
Lamin A splicing: qHTS Assay for Modulators of Lamin A Splicing; hit rate 0.01% among 200,000; Potency, µM (top dose mostly 46.1 µM), inactives show top-dose ratio change, negative = inhibition, most hits filed as inhibitors; HeLa LMNA splicing GFP/RFP minigene ratio, 48 h; active means well fitted inhibition curve with a large enough effect in the signal ratio, with a control signal flat, not every such curve was filed as active; inconclusive means small, poorly fitted or top-dose-only effect, or effect the other way, or a change in a side signal; the % refers to the signal ratio; further: potency means the concentration at half of the fitted maximal effect; on the % scale 0 is the no-effect control and ±100 the full control effect
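Read-out is the ratio of GFP to DsRed2 object intensity, acquired by 488 nm laser-scanning cytometry on HeLa lamin A-EGFP minigene reporter cells. Compound incubation 48 hrs at 37 °C in Opti-MEM with 2% FBS; DMSO 0.5% final.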
JMJD2E inh: qHTS Assay for Inhibitors of Human Jumonji Domain Containing 2E (JMJD2E). Lysine-specific demethylase 4E (Homo sapiens), B2RXH2. JMJD2E catalytic domain, FDH-coupled NADH fluorescence (FDH is formaldehyde dehydrogenase). Potency, µM (highest dose often 57.1 µM), inactives show at the highest dose activity change, negative = inhibition, actives largely listed as inhibitors. hit rate 1.6% among 230,000; active means well fitted inhibition curve with a large enough effect, not every such curve was filed as active; inconclusive means small, poorly fitted or top-dose-only effect, or another doubt; inactive means no such curve, though single readings can be large or run the other way;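 further: potency means the concentration at half of the fitted maximal effect; 0% = wells with enzyme and -100% = buffer wells without enzyme; nearly all actives have a fitted effect of over 50% in size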
Target sequence (B2RXH2 1-337 limits assumed): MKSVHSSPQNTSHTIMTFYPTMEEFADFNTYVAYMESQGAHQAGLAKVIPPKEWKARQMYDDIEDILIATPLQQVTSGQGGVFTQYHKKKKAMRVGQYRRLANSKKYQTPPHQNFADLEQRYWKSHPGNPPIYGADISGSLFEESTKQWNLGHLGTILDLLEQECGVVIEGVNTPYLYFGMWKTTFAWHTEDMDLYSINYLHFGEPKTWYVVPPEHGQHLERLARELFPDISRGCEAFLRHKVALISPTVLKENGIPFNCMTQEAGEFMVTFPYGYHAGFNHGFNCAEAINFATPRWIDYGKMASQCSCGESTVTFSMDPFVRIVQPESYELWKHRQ
miR-21 act: qHTS Assay for Modulators of miRNAs and/orActivators of miR-21; HeLa miR-21 FLuc reporter, luciferase, 48 h; Potency, µM (titrated, usually from 38.3 µM), inactives show top-dose activity change, positive = activation, most hits filed as activators; 340,000 tested, under 10 active;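 further: % of control where 0% means no effect; miR-21 action dims this reporter so a rising signal means less miR-21 action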
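Compounds were titrated across several concentrations (up to approximately 40 uM) and incubated 48 hours with HeLa miR-21-FLuc reporter cells (miR-21 target sequence downstream of FLuc, endogenous miR-21). Readout was firefly luciferase luminescence after lytic detection reagent.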
Sfp inh: qHTS Assay for Inhibitors of Bacillus subtilis Sfp phosphopantetheinyl transferase (PPTase) | 4'-phosphopantetheinyl transferase ffp (Bacillus subtilis), Q9F4F7 | hit rate 3.5% among 310,000 | AID 1490, 2009 | Potency, µM, for inactives: largest response in the series, negative = inhibition, most hits filed as inhibitors | Biochemical Sfp PPTase activity, qHTS;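 further: the enzyme is Sfp with the accession as filed and its product quenches rhodamine fluorescence; potency means the concentration at half of the fitted maximal effect; 0% = enzyme reaction without inhibitor and -100% = no enzyme wells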
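Sfp 15 nM + cpd, 15 min RT; start w/ rhodamine-CoA 5 uM, BHQ-2-YbbR 12.5 uM (final); 50 mM Hepes pH 7.6, 10 mM MgCl2, 0.01% NP-40, 0.01% BSA; read 525/598 nm at 0 and 30 min.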
Starred values were filed as active, the others as inactive; ? = inconclusive; / = not tested or not shown; [ ] = remark or other dose. Unless noted, the call rests on the fitted dose curve; in most records, active means well fitted curve in the direction sought with a large enough effect; inconclusive means small, poorly fitted or top-dose-only effect, or another doubt; inactive means no such curve, though single readings can be large; an effect the other way counts as inactive or inconclusive.

SMILES | ALDH1A1 inh | G9a inh | Lamin A splicing | JMJD2E inh | miR-21 act | Sfp inh
COc1ccc(NC(=O)CC2C(=O)N(c3ccc(C)cc3)C(=O)N2Cc2cccnc2)cc1 (stereo unspecified) | / | -6%[59 µM] | / | / | 1% | /
C=CCSc1ncc(C(=O)OCC)c(N)n1 | 1% | 20% | -7%[46 µM] | -24% | -61% | 6%
S=c1[nH]nc(C2CC2c2ccc(Cl)cc2)n1-c1ccc(Cl)cc1 (stereo unspecified) | 0% | ? | -3% | 1% | 15% | 5%
COc1cccc(CNCc2ccccc2OC)c1 | / | 32µM* | / | / | 3% | -3%
NC(=O)C(CC(=O)O)NC(=O)[C@@H]1CCOc2c(I)cc([N+](=O)[O-])cc2C(=O)N[C@@H](CO)C(=O)N[C@@H](Cc2ccc(O)cc2)C(=O)N1 (stereo partly specified) | -7% | 22µM* | 3% | -1% | 1% | ?
CN1CCC(N(C)S(=O)(=O)c2ccc(NC(=O)COc3ccc(F)cc3)cc2)CC1 | / | 11µM* | / | / | / | /
Cc1ccsc1C(C(=O)NC(C)(C)C)N(C(=O)c1csnn1)c1ccccc1 (stereo unspecified) | 4% | -1% | -2%[9.22 µM] | 5% | -1% | 12%
Cc1ccc(Cl)c(OCCCCN(C)Cc2ccccc2)c1 | 0% | 10µM* | -4% | ? | 2% | -12%
COc1ccc(OC)c(CCNC(=O)Cn2nc(C)c3c(C)n(-c4ccc(C)cc4)nc3c2=O)c1 | / | / | / | / | 24% | -23%
O=C(Nc1ccc(Cl)cc1Cl)c1cc(S(=O)(=O)N2CCCCCC2)ccc1F | / | 19%[59 µM] | ? | / | -4% | /
COc1ccc(/C=C/C(=O)C23CC4CC(CC(C4)C2)C3)cc1CN1CCOCC1 | ? | ? | ? | -3% | 8% | -11%
CCN(CC)C(=O)CSc1nnc(-c2ccccc2)o1 | 0% | 79µM* | -2% | 9% | -40% | 20%
CC1(C)CC(=O)C(N=Nc2cccc([N+](=O)[O-])c2)=C(O)C1 | / | 50µM* | / | -7% | -49% | -4%
O=C1ON=C(c2ccc(Cl)cc2)/C1=C/c1ccc(O)cc1 | 13µM* | 50µM* | ? | ? | 10% | 22µM*
O=C(/C=C/c1ccc(S(=O)(=O)N2CCOCC2)cc1)NCc1ccccc1Cl | 8.9µM* | 35%[59 µM] | ? | 2% | -1% | 24%
COC(=O)/C=C1\SC(=Nc2ccc(Cl)c(Cl)c2)NC1=O | -5% | 13%[59 µM] | / | 6% | -3% | 13%
Nc1cc2nc[nH]c2cc1N | ? | 18µM* | 5%[46 µM] | ? | -50% | 6%
COc1ccc(NC(=O)C(C(C)C)N2Cc3ccccc3C2=O)cc1 (stereo unspecified) | / | -5%[59 µM] | ? | / | 23% | /
Cc1cc(C)cc(NC(=O)c2cc(S(=O)(=O)N3CCCC3)ccc2F)c1 | / | 9%[59 µM] | -7%[46 µM] | / | 0% | /
CCn1c(Cn2nnc(-c3ccccc3)n2)nnc1SCC(=O)Nc1ccc(N(C)C)cc1 | ? | 13µM* | 0% | -10% | -9% | 12%
O=C(NCC(c1ccccc1)N1CCCC1)C1CCN(C(=O)Nc2ccccc2)CC1 (stereo unspecified) | / | -34% | / | / | / | /
Nc1nc2ccc([N+](=O)[O-])c(N)c2s1 | ? | -46%[0.0925 µM] | 19% | -6% | -28% | 89µM*
CCn1cc(C(=O)NCc2ccccc2Cl)cn1 | 7% | 2%[59 µM] | ? | -2% | -6% | -10%
CN1CCN(S(=O)(=O)c2ccc3c(c2)oc(=O)n3C)CC1 | / | / | / | / | -2% | 3%
C=C(C)CN=C1NN=C(c2cc(C)n(-c3ccc(C)cc3)c2C)CS1 | 13µM* | -13%[59 µM] | ? | -20% | -10% | -7%
SMILES | ALDH1A1 inh | G9a inh | Lamin A splicing | JMJD2E inh | miR-21 act | Sfp inh
COc1ccccc1-c1noc(CCC(=O)Nc2cc(C(F)(F)F)ccc2Cl)n1 | 4% | ? | -19% | 5% | 0% | 18µM*
Nc1nc(NCc2ccco2)nc(N2CCCCCC2)c1[N+](=O)[O-] | 1.6µM* | ? | ? | -7% | 18% | -22%
O=C1CC(c2nc(-c3ccccc3)no2)CN1c1ccccc1 (stereo unspecified) | / | 13%[59 µM] | -2%[46 µM] | / | -15% | /
Cc1nc2sc(C(c3ccco3)N3CCN(C(c4ccccc4)c4ccccc4)CC3)c(O)n2n1 (stereo unspecified) | ? | 25µM* | ? | 4% | 6% | 7.9µM*
COc1cc(CN2CCNC(=O)C2CC(=O)N2CCc3ccccc3C2)cc(OC)c1 (stereo unspecified) | 25µM* | ? | / | ? | -1% | 1%
C[N+]1(CC(=O)OC2CCCCCCCCCCC2)CCCC1 | -16% | ? | / | -4% | 29% | 0%
COCCNC(=S)N/N=C/c1ccccc1C(=O)O | -9% | 8.9µM* | 4% | 1% | 0% | 63µM*
Nn1c(SCc2cn3cc(Cl)ccc3n2)nnc1-c1ccncc1 | ? | 45µM* | -23%[46 µM] | -9% | 0% | -19%
CC1(C)CC(=O)N(CC(=O)NCc2ccccc2)c2ccccc2S1(=O)=O | 11% | 18%[59 µM] | -9% | -1% | -3% | -3%
COc1ccc(C2=NN(C(=O)CSc3nc4ncc(Cl)cc4[nH]3)C(c3ccco3)C2)cc1 (stereo unspecified) | ? | 56µM* | ? | ? | -11% | -8%
O=C(NCCC1=CCCCC1)C(=O)NCc1ccccc1Cl | 7% | 15%[2.33 µM] | 14% | -5% | -3% | 16%
COc1cc(NC(=O)COc2ccccc2[N+](=O)[O-])ccc1NC(=O)c1cccs1 | 16% | / | / | -1% | -30% | 16µM*
c1ccc(-c2ccc(-c3cnc4n3CCCCC4)cc2)cc1 | ? | 18µM* | ? | ? | -15% | -3%
O=C(C[n+]1ccc(C(=O)N/N=C/c2ccc(Br)cc2)cc1)c1ccccc1 | 2% | 7.9µM* | -4% | -18% | 0% | -24%
O=c1[nH]c(=S)[nH]c2c1CN(Cc1ccc(F)cc1)CC2 | / | ? | / | / | -1% | -25%
O=S(=O)([O-])CCC[n+]1ccc(Oc2ccccc2)cc1 | / | 28µM* | / | / | -3% | -6%
COc1cc(S(=O)(=O)N(Cc2ccc(C)cc2)C2CCCCC2)ccc1-n1cnnn1 | ? | -28% | ? | -7% | 2% | 8%
O=c1[nH]nc(SCc2nc3ccccc3s2)n1C1CC1 | ? | 7.9µM* | ? | ? | -43% | -18%
CC(=O)c1ccc(NC(=O)CCc2c(C)nc3c(c(C)nn3-c3ccc(C)cc3)c2C)cc1 | / | -29%[59 µM] | / | / | -44% | /
CCc1nc2oc3ccccc3c(=O)c2c(=O)n1-c1ccc(C)cc1 | / | 50µM* | / | -10% | -68% | 17%
CC(=O)Nc1ccc(NC(=O)[C@@H](NC(=O)N2C[C@H]3C[C@@H](C2)c2cccc(=O)n2C3)C(C)C)cc1 | / | / | / | / | 0% | 6%
CCN(CC)C(=O)CC(c1ccccc1)c1ccco1 (stereo unspecified) | -11% | ? | 6% | -1% | -3% | -16%
O=C(Cn1c(NCCO)nc2ccccc21)NCC1CCCO1 (stereo unspecified) | 8% | -10%[12.7 µM] | / | 9% | 1% | 16%
